SMN2 splice enh: SMN2 splice variant enhancement; HEK293 SMN2-luciferase splicing reporter, luminescence, 30-36 h; Potency, µM (series often up to 46.1 µM), for the others: at the top dose activity change, positive = activation, hits mostly activators; actives 2.8% (n = 210,000); further: % of control where 0% means no effect; nearly all actives have a fitted effect of over 55% in size
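HEK293 cells carry an SMN2 […]–luciferase reporter in which exon 7 inclusion puts luciferase in frame. Cells were plated 10-12 h before compound addition, then incubated 30-36 h at 37C. ONE-Glo luminescence was read; sodium butyrate at 4.5 mM final served as control.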
FLuc counter: inhibits or activates purified firefly luciferase, miR-21 counter-screen. P08659. purified FLuc, Km substrates, luminescence inhibition. Potency, µM (doses to about 57.5 µM), inactives show at the top dose activity change, negative = inhibition, actives largely listed as inhibitors. actives 6.9% (n = 360,000). AID 588342;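 further: plate controls were vehicle for no effect and reference inhibitor for full effect; nearly all actives have a fitted effect of over 55% in size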
Target sequence (P08659 whole entry, looked up): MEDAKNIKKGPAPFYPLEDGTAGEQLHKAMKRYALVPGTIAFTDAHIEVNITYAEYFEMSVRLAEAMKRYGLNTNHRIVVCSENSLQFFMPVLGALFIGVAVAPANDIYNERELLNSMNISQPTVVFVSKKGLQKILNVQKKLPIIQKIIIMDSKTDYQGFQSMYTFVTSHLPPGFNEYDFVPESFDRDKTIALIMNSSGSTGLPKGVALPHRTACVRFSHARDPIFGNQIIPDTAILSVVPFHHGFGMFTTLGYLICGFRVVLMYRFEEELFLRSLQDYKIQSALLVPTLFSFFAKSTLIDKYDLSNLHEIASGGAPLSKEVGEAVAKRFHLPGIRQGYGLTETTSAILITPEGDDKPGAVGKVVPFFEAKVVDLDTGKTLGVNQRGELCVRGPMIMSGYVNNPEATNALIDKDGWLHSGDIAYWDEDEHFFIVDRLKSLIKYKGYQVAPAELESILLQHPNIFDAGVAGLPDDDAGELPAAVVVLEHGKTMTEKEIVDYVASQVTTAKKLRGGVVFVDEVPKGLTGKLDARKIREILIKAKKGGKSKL
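Purified P. pyralis luciferase (10nM final) with 10uM D-luciferin and 10uM ATP (Km levels) in 50mM Tris acetate pH 7.5, 10mM Mg acetate, 0.01% Tween-20, 0.05% BSA; qHTS 6-point titration, ~60 µM downward; luminescence read.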
ELG1 genotox: induces genotoxicity in HEK293T cells with luciferase-tagged ELG1; HEK293T ELG1-luciferase reporter, luminescence, 16 h; Potency, µM (highest dose often 46 µM), for inactives: top-dose activity change, positive = activation, usual class: activators; actives 1.3% (n = 330,000); AID 504466; further: % of control where 0% means no effect; nearly all actives have a fitted effect of over 60% in size
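HEK293T cells expressing luciferase-tagged ELG1 were exposed to compound or DMSO vehicle for 16 hr at 37 °C and 5% CO2. Luciferase activity was then measured with ONE-Glo after 30 min at room temperature.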
Rab9 promoter act: activates the Rab9 promoter | Huh7 Rab9 promoter-luciferase reporter, luminescence, 24 h | actives 2.8% (n = 320,000) | Potency, µM (highest dose often 9.22 µM), for inactives: at the top dose activation, negative = inhibition, most hits filed as activators | AID 485297; further: % of control where 0% means no effect; nearly all actives have a fitted effect of over 60% in size
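Luminescence from Amplite-detected luciferase (10 minutes, ambient) reports Rab9 promoter activation. Before that, stable Rab9-luciferase Huh7 cells (1500/well, reduced-serum OP-MEM I plus 10% FBS) were exposed to compound for 24 hours at 37C.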
ELG1 DNA repair: ELG1-dependent DNA repair inhibition; Potency, µM (top dose mostly 46.1 µM), for the others: at the top dose activity change, negative = inhibition, actives largely listed as inhibitors; actives 2.3% (n = 330,000); HEK293T ELG1-luciferase reporter, luminescence, 16 h; DNA damage induced by 5-fluorouridine; further: on the % scale 0 is the no-effect control and ±100 the full control effect; nearly all actives have a fitted effect of over 55% in size
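Overnight (16 hr) co-exposure of 2,000 cells/well to 5-fluorouridine and compound at 37 °C preceded detection. Luciferase was quantified via ONE-Glo luminescence; loss of signal denotes inhibition.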
NPC1 prom act: activators of NPC1 promoter; Huh7 NPC1 promoter luciferase reporter, 24 h; Potency, µM (titrated, usually from 9.22 µM), without a hit: top-dose activation, most hits filed as activators; actives 2.4% (n = 320,000); AID 485313; further: % of control where 0% means no effect; nearly all actives have a fitted effect of over 60% in size
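NPC1 promoter–luciferase Huh7 cells; 24 h compound; luminescence.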
* = called active by the depositor; ? = inconclusive; nt = not tested or not shown; [ ] = dose if it differs, or a comment. The list is not random: actives were taken first. Their share in the collection is about 9.2%. The call rests on the fitted dose curve; in most records, active means well fitted curve in the direction sought with a large enough effect; inconclusive means small, poorly fitted or top-dose-only effect, or another doubt; inactive means no such curve, though single readings can be large; an effect the other way counts as inactive or inconclusive. Potency means the concentration at half of the fitted maximal effect.

SMILES	SMN2 splice enh	FLuc counter	ELG1 genotox	Rab9 promoter act	ELG1 DNA repair	NPC1 prom act
COc1ccc(OCc2cc(C(=O)NCC(C)Oc3cccnc3)no2)c(Cl)c1 (stereo not drawn)	nt	15µM*	6%	?	24%	?
CC(=O)Nc1ccc(NC(=O)C(C)OC(=O)CNC(=O)c2ccc(-c3ccccc3)cc2)cc1 (stereo not drawn)	nt	?	16%	1%	?	9%
CN(C)c1ccc(/C=N/NC(=O)c2sccc2-n2cccc2)cc1	20%	?	-1%	4µM*	?	?
CCOc1ccc(C(=O)Nc2nnc(SCC(=O)NCC3CCCO3)s2)cc1 (stereo not drawn)	nt	0.3µM*	?	?	?	0.1µM*
BrC(/C=C\c1ccccc1)=N/Nc1nc(N2CCOCC2)nc(N2CCOCC2)n1	-11%	-1%	-1%	0%	12µM*	-4%
O=C(Nc1ccc(-c2nc3ccccc3o2)c(O)c1)c1cc(Cl)ccc1Cl	5%	?	nt	nt	nt	nt
CN(C)c1ccc(-n2cc3c(=O)n(C)c(=O)n(C)c3c2)cc1	-8%	17µM*	?	?	?	?
CCOC(=O)c1c(C)nc2c(c1-c1ccccc1)C(=O)c1ccccc1-2	-10%	-15%	-2%	-3%	?	1%
O=C(N/N=C\c1ccc(Cl)s1)c1cccs1	2%	17µM*	-2%	?	?	25%
CC(C)Cn1c(N)c(C(=O)COC(=O)c2cc(C3CC3)nc3ccccc23)c(=O)n(C)c1=O	-35%	-1%	-5%	-1%	23µM*	-5%
O=c1cc(-c2ccccc2)[nH]n1-c1nc2ccccc2[nH]1	3%	19µM*	?	-2%	?	4%
CCCc1cc(=O)n2[nH]c(-c3cccc(Br)c3)cc2n1	nt	5.4µM*	?	?	?	2.8µM*
O=C(COC(=O)Cn1cnc2ccccc21)Nc1ccc2c(c1)C(=O)c1ccccc1C2=O	-12%	?	12µM*	?	?	?
Oc1cc(NCc2cccnc2)ccc1-c1nc2ccccc2o1	11µM*	7.6µM*	?	?	?	1.4µM*
S=C(Nc1ccccc1)N1CCN(C/C=C/c2ccccc2)CC1	nt	0%	-5%	-13%	?	-8%
Cc1ccccc1OCc1nnc(SCC(=O)Nc2ccc3c(c2)oc2ccccc23)n1C	?	-13%	?	28%	0%	24%
CC(C)Oc1ccc(C(=O)NNC(=O)c2ccccc2C(=O)O)cc1	3%	21µM*	0%	12%	15%	-1%
Cc1[nH]n(-c2ccccc2)c(=O)c1N=Nc1nccs1	-32%	19µM*	6%	10%	?	19%
CCc1ccc(NC(=O)CN2CCN(Cc3ccccc3)S2(=O)=O)cc1	nt	-11%	nt	nt	nt	nt
CN1C(=O)Cc2cc(S(=O)(=O)NCc3ccc(Cl)cc3)ccc21	nt	2%	nt	nt	nt	nt
CCOC(=O)Nc1cccc(NC(=O)c2ccccc2F)c1	-11%	?	-1%	-7%	-11%	-4%
Cc1ccccc1-c1nnc(SCC(=O)NC2CCS(=O)(=O)C2)n1C (stereo not drawn)	nt	nt	0%	nt	0%	nt
CCOc1ccc(C2=CC(c3cc(Br)ccc3F)n3ncnc3N2)cc1Cl (stereo not drawn)	nt	-2%	nt	nt	nt	nt
COc1cc(-c2nc(-c3ccc(C)nc3OC)no2)cc(OC)c1OC	9%	-1%	-1%	13%	-5%	-2%
Cc1ccc(C)c(C(=O)COC(=O)c2cc(Cl)nc3ccccc23)c1	-10%	12µM*	2%	-3%	?	1%
SMILES	SMN2 splice enh	FLuc counter	ELG1 genotox	Rab9 promoter act	ELG1 DNA repair	NPC1 prom act
COc1ccc(C(C(=O)Nc2ccc(C(C)C)cc2)N(C)C(=O)Cc2cccs2)cc1 (stereo not drawn)	5%	1%	nt	nt	nt	nt
CC[C@]12CCCN3CCc4c(n(c5ccccc45)[C@@](O)(C(=O)OC)C1)[C@@H]32	nt	-19%	16µM*	18%	?	5%
CCOC(=O)N1CCN(C(=O)c2cc3ccc(OC)cc3[nH]2)CC1	nt	-4%	4%	-2%	26%	2%
CCN(CC)S(=O)(=O)c1cc(NC(=O)CCCOc2ccc(C(C)=O)cc2)ccc1C	-68%	-1%	2%	-16%	16µM*	-8%
Cc1nc2ccccc2c2oc(C(=O)Nc3ccc(C(C)C)cc3)cc12	-42%	-11%	-4%	-3%	23µM*	-9%
CC1CCc2c(C(=O)Nc3cccc(-c4nn[nH]n4)c3)csc2C1 (stereo not drawn)	nt	2.7µM*	?	?	?	16%
COc1ccc(-n2ncc3c(NC(C)C)ncnc32)cc1	2.8µM*	1.3µM*	?	0.32µM*	?	0.28µM*
CCOc1ccc(NC(=O)C(=O)NCCN2CCN(C(=O)c3ccc(C)cc3)CC2)cc1	nt	0%	-28%	-1%	6%	-4%
CCOc1ccc(NC(=O)Nc2cccnc2)cc1	nt	7.6µM*	?	3.5µM*	?	?
Cc1cc(C)c(C(=O)Cn2nc(C(=O)O)c3ccccc3c2=O)cc1C	nt	6µM*	0%	11%	?	-6%
COc1ccc(/C=C(/CC(=O)Nc2ccccc2)c2nc3ccccc3s2)cc1	-22%	21µM*	9%	27%	?	13%
COc1ccc(-c2cc3nc(-c4ccccc4)cc(N4CCCC(O)C4)n3n2)cc1 (stereo not drawn)	nt	-6%	-7%	-4%	16µM*	0%
COc1cccc([C@@H]2Oc3ccc(OC)cc3C(=O)[C@H]2OC(=O)NCCc2ccc(OC)c(OC)c2)c1	11µM*	nt	nt	nt	nt	nt
O=C(O)Cc1sc(Nc2ccc(C(=O)O)cc2)nc1-c1ccccc1	13%	?	nt	nt	nt	nt
CSc1nnc(SCC(=O)Nc2ccc3[nH]c(=O)[nH]c3c2)s1	nt	-2%	0%	-5%	4%	0%
COc1ccc([C@]23Cc4cc(C#N)ccc4C(O2)c2c(cc(C)n(-c4ccccc4)c2=O)O3)cc1	nt	3%[11.5 µM]	nt	-6%[1.84 µM]	nt	1%[1.84 µM]
COc1ccc(/C=C2\SC(=S)N(CCCC(=O)Nc3cccc(C(=O)O)c3)C2=O)cc1OC	nt	3%	-20%	-1%	?	-6%
CCCCC[C@]12Cc3cc(OC)c(OC)cc3[C@H](O1)c1c(cc(C)oc1=O)O2	nt	2%[11.5 µM]	nt	-5%[1.84 µM]	nt	-3%[1.84 µM]
